# Inconclusive results are not listed. Calls of active or inactive are those of the source. The call rests on the fitted dose curve; in most records, active means well fitted cell-killing curve with a large enough effect; inconclusive means small, poorly fitted or top-dose-only effect, or effect the other way; inactive means no such curve, though single readings can be large or run the other way.
# Assay: Viability qHTS for spleen associated tyrosine kinase inhibitor (SYKi) naive MV4-11 cells (AID 1963823); further: nearly all actives have a fitted effect of over 40% in size
# Conditions: MV4-11 AML viability, CellTiter-Glo luminescence, 72 h; series mostly up to 45 µM; viability (% of control): at the top concentration
# How it was run: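 Cells: MV4-11, SYK inhibitor naive, 500 per well. Treatment: library compounds, 72 hr, 37 C, 5% CO2. Read-out: CellTiter-Glo luminescence after 10 min RT.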
# Potency means the concentration at half of the fitted maximal effect.
SMILES,viability (% of control),Potency
CCn1c(=O)c2cc(C(N)=O)c(N)nc2n(C2CC2)c1=O,77.1% (inactive),–
C=C1C(=O)O[C@@H]2CC(C)=C([C@@H](C)CCCOC(C)=O)[C@@H](O)[C@H]12,71.7% (inactive),–
Cc1cc(N2CCN(C(=O)Oc3ccc(-c4ccccc4)cn3)CC2)c2ccccc2n1,–,6.51 µM (active)
CC12CCC(OC3OC(CO)C(O)C(OC4OC(CO)C(O)C(O)C4O)C3O)CC1=CCC1C2CCC2(C)/C(=C3/COC(=O)C3)CCC12O (configuration not stated),73.7% [at 17.3 µM] (inactive),–
C=C1C(=O)O[C@@H]2/C=C(\C)CC/C=C(\C)CC[C@@H]12,–,7.31 µM (active)
CCC(C)/C=C(C)/C=C/C1=CC2=C(Cl)C(=O)C(C)(OC(C)=O)C(=O)C2=CN1C(CC(=O)O)C(=O)O (configuration not stated),65.8% [at 17.3 µM] (inactive),–
CCCc1cc(C)n(C)c(=O)c1CN(C)C(=O)c1cc(-c2ccc(N3CCN(C(C)C)CC3)nc2)cc2c1cnn2C(C)C,65.8% (inactive),–
